# PubChem BioAssay AID1487 (National Center for Advancing Translational Sciences (NCATS), 2009)
# The whole screen tested about 200,000 compounds, of which about 25 (0.01%) were called active. Roughly 23% stayed inconclusive and do not appear here. The call rests on the fitted dose curve; in most records, active means well fitted inhibition curve with a large enough effect in the signal ratio, with a control signal flat (not every such curve was filed as active); inconclusive means small, poorly fitted or top-dose-only effect, or effect the other way, or a change in a side signal; inactive means flat fitted curve, though single readings scatter; the % refers to the signal ratio. Many of the other results were omitted from the sample, so actives are more common in it than they were.
# Assay: qHTS Assay for Modulators of Lamin A Splicing
# Conditions: HeLa LMNA splicing GFP/RFP minigene ratio, 48 h; series mostly up to 46 µM; ratio change, negative = inhibition: at the top concentration
# Excerpt: NCGC Assay Overview: Hutchinson-Gilford Progeria Syndrome (HGPS) is a pediatric premature aging disease caused by a spontaneous mutation in the lamin A/C (LMNA) gene. The mutation activates a cryptic splice site in the LMNA pre-mRNA which results in production of a pre-lamin A protein that cannot be processed properly. The mutant protein accumulates in the nucleus and negatively affects numerous cellular functions. Correction of the splicing defect in HGPS patient cells using a targeted oligonucleotide (exo11) leads to reversal of the cellular disease phenotypes. To identify small molecule modulators of aberrant LMNA splicing, a homogenous assay was constructed in HeLa cells that used a GFP containing minigene to report on correction of aberrant splicing in lamin A and a RFP (DsRed2) to report on cell viability, uniformity and nonspecific effects on the assay signal. This assay was adapted to laser-scanning microplate cytometry (Acumen, TTP Labtech) where miniaturization of the assay to a 1,536-well plate format was possible. References: Bowen, W. P.; Wylie, P. G. Application of Laser-Scanning Fluorescence Microplate Cytometry in High Content Screening. Assay Drug Dev Technol 2006;4:209-221. Scaffidi P, Misteli T. Reversal of the cellular phenotype in the premature aging disease Hutchinson-Gilford progeria syndrome. Nat.
# NCGC Assay Protocol Summary: Reagents/Controls: Stable clones expressing DsRed2 and lamin A-EGFP were generated by Cell and Molecular Technologies in S3 HeLa cells. HeLa cells were prepared for the assay when they were 70-90% confluent. The cells were counted and resuspended in Opti-MEM I (no phenol red; Gibco), 2% FBS, 1% penicillin/ streptomycin (Gibco) at concentration of 120 cells/uL concentration. The suspension was passed through a Falcon basket filter with pore size 40um (Beckton Dickson). Control titrations: column […] 1536-well plate contained a sixteen point titration (1:2 dilutions) in duplicate of ancitabine (Sigma: A8598) beginning at 40 uM final concentration. Column 2 contained a sixteen point titration (1:2 dilutions) of cycloheximide beginning at 1.4 mM final concentration. Column 3 contained ancitabine at 40 uM and column 4 contained was the vehicle control (0.5% DMSO final concentration). Assay Steps: 5 uL of HeLa cells were plated in Aurora LoBase black clear bottom (cyclic-olefin polymer) 1536-well plates at a final density of 600 cells/well. Controls and library compounds were added with a 1536-well pin array using the Kalypsys pin-tool. The plates were then incubated for 48 hrs in a cell-culture incubator (37 °C; 5% CO2, 98% humidity). Following incubation the plates were read on the Acumen Explorer using the 488 nm laser. Data was collected on objects between 10 and 100 um in size. Cell objects were defined by a 15 um width x 10 um depth filter. The ratio of the total object intensity in PMT1 (500-530 nm emission; GFP) over PMT3 (575-640 nm emission; RFP) was calculated for analysis. Keywords: NIH Roadmap, MLSCN, MLI, MLSMR, qHTS, NCGC, lamin A, Progeria, RNA splicing.
# On the % scale 0 is the no-effect control and ±100 the full control effect.
row,SMILES,"ratio change, negative = inhibition"
1,COc1cc(C(=O)Nc2cc(C(F)(F)F)ccc2-n2cncn2)cc(OC)c1OC,-20% (inactive)
2,CC1(C)CN(c2ccc(-c3ccnc4ncnn34)cc2)C1=O,-28.7% (inactive)
3,Cc1ccc(C)c(N2CCN(S(=O)(=O)c3ccc4c(c3)C(C(C)C)C(=O)N4)CC2)c1 (stereo not given),-10.7% (inactive)
4,CN(C(=O)CSc1nncc2ccccc12)C1CCCCC1,-27.8% (inactive)
5,COc1ccc(S(=O)(=O)NCC2CCCN(C(=O)c3occc3C)C2)cc1 (stereo not given),5.38% (inactive)
6,O=C(C1COc2ccccc2O1)N(Cc1cccnc1)c1nc2c(F)cc(F)cc2s1 (stereo not given),-5.27% (inactive)
7,Cc1ccc([N+](=O)[O-])c(OCCCNCC(C)O)c1 (stereo not given),-18.3% (inactive)
8,COc1cc(NS(=O)(=O)c2ccc3c(c2)OCC(C(=O)N2CCCC2)O3)cc(OC)c1 (stereo not given),-0.229% (inactive)
9,Cc1csc(NC(=O)Nc2ccccc2[N+](=O)[O-])n1,2.56% (inactive)
10,COc1ccc(Br)cc1/C=N/Nc1ccc(Cl)c(C(=O)O)c1,-12.6% (inactive)
11,COc1cc2c(C(=O)N3CCN(C)CC3)c(CSc3ccccc3)n(C)c2cc1Br,-21.8% (inactive)
12,CCOC(=O)c1cnc2[nH]c3ccccc3n2c1=O,4.43% (inactive)
13,Cc1cccc(NC(=O)c2cc([N+](=O)[O-])ccc2N2CCN(C)CC2)c1,-17.1% (inactive)
14,Cc1ccccc1CN1C(=O)c2ccccc2Sc2ccc(C(=O)NCCCN3CCOCC3)cc21,-5.48% (inactive)
15,Cc1cccc(C)c1NC(=S)N(Cc1cccnc1)Cc1ccccc1Cl,17.6% [at 9.22 µM] (inactive)
16,Cc1nc([N+](=O)[O-])cn1CC(=O)Nc1ccc2c(c1)OCO2,-9.08% (inactive)
17,Cc1c(CCOC(=O)c2cc([N+](=O)[O-])ccc2Cl)sc[n+]1CCCCS(=O)(=O)[O-],11.9% (inactive)
18,Cc1ccc(C)c(-n2ccnc2SCC(N)=O)c1,7.68% (inactive)
19,CC(=O)Nc1cccc(NC(=O)c2c(-c3ccccc3)noc2C)c1,-4.51% [at 46.1 µM] (inactive)
20,CCOCCc1nn2c(=O)cc(COC(=O)CNC(=O)c3ccc(C(C)(C)C)cc3)nc2s1,7.84% (inactive)
21,Cc1ccc(CSc2nc3cccnc3n2Cc2ccc(C(=O)NC3CC3)cc2)cc1,11% (inactive)
22,O=C(NCCCN1CCOCC1)c1ccccc1NS(=O)(=O)c1ccc(F)cc1,-16% (inactive)
23,Cc1c(-c2cccc(NC(=O)C(C)(C)C)c2)nc2ncccn12,6.73% (inactive)
24,O=C(NC(=S)Nc1cccc(-c2ccc(CO)o2)c1)c1cccs1,-2.34% (inactive)
25,COc1ccc(C(=O)Nc2cccc(S(C)(=O)=O)c2)cc1,-6.99% (inactive)

row,SMILES,"ratio change, negative = inhibition"
1,COc1ccc(Cc2n[nH]c(=S)n2NC(=O)Nc2ccc(C)cc2)cc1,21.5% (inactive)
2,COc1cc(CN(C(=O)c2ccccc2Br)c2ccccn2)cc(OC)c1OC,4.95% (inactive)
3,O=[N+]([O-])c1cc([N+](=O)[O-])c2cccnc2c1O,1.6% (inactive)
4,Cc1cc(C)c2c(NC(=O)C3CC3)nn(C)c2n1,2.71% (inactive)
5,Cc1ccccc1C(=O)Nc1ccc(N2CCCCCC2)cc1,7.32% (inactive)
6,CCc1nnc2c3ccccc3nc(N3CCN(c4ccc(C)cc4C)CC3)n12,-13.9% (inactive)
7,S=c1[nH]nc(-c2cccs2)n1/N=C/c1cccs1,21.8% [at 9.22 µM] (inactive)
8,COc1ccccc1CNC(=O)c1ccccc1NC(=O)c1nsc2ccccc12,6.29% (inactive)
9,CCc1ccc(NC(=O)c2nn(-c3ccc(C)cc3)c(=O)n(C)c2=O)cc1,-1.99% (inactive)
10,COc1cc(/C=N/Nc2ccc(C)cc2)cc(Br)c1O,10.1% (inactive)
11,Cc1cc(NC(=O)CSc2nc3c(cc2C#N)CCCCC3)no1,16.5% (inactive)
12,CCOC(=O)c1c(-c2cccc(N)c2)cn2ccccc12,7.28% (inactive)
13,Cc1cccc(NC(=O)c2ccc(F)c(S(=O)(=O)N(C)C3CCCCC3)c2)c1,-4.34% (inactive)
14,COC(=O)CCC(=O)N1CCCC(CO)(Cc2ccccc2)C1 (stereo not given),-12.6% (inactive)
15,COc1ccc(CCNC(=O)c2ccc(CSCc3ccc(C)cc3)o2)cc1OC,-5.92% (inactive)
16,COc1ccc(NC(=O)CSc2nnc(-c3ccccc3F)n2C2CC2)cc1S(N)(=O)=O,-17.5% (inactive)
17,CCN(CC)c1nn2c(=O)c(C(=O)NCCc3ccccc3)cnc2s1,2.29% (inactive)
18,COCC(C)NCc1cc(Br)ccc1OC (stereo not given),3.32% (inactive)
19,OCC1(CCOc2ccccc2)CCN(Cc2cn[nH]c2-c2ccccc2)CC1,19.2% (inactive)
20,CC(C)CCNC(=O)CSc1nc2ccccc2nc1Cc1ccc(Cl)cc1,-3.3% (inactive)
21,C/C(Cn1nnc2ccccc21)=N\OC(=O)c1cc(F)c(F)cc1Cl,0.235% (inactive)
22,Cc1ccc(C(c2nnnn2C(C)(C)C)N2CCc3ccccc3C2)cc1 (stereo not given),-3.87% [at 46.1 µM] (inactive)
23,OC(COc1ccc(CN2CCSCC2)cc1)CN1CCCCC1 (stereo not given),13.6% (inactive)
24,Cc1nc(N2CCCCC2)sc1C=O,-9.95% (inactive)
25,CC1CN(/C=C/C(=O)C(F)(F)F)CC(C)O1 (stereo not given),-0.822% (inactive)
